High-throughput results: PubChem BioAssay, National Center for Advancing Translational Sciences (NCATS)
Shown are actives, neighbours in structure and some others; about 8.9% of the full set was active somewhere.
HPGD inh: HPGD (human) dehydrogenase inhibition. actives 4.3% (n = 150,000). Potency, µM, actives largely listed as inhibitors. purified HPGD, NADH fluorescence kinetic, PGE2 substrate. AID 894; active = well fitted inhibition curve with a large enough effect, not every such curve was filed as active; inconclusive = small, poorly fitted or top-dose-only effect, or another doubt; inactive = no such curve, though single readings can be large or run the other way
Target sequence (P15428 whole entry, looked up): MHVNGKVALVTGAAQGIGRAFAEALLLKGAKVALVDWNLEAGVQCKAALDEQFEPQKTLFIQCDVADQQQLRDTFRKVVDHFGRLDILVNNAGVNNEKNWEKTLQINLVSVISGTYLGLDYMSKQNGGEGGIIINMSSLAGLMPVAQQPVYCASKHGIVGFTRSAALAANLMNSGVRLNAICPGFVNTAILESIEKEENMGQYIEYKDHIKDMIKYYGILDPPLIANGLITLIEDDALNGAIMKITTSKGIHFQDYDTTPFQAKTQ
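NADH formation kinetics: reaction with 30 uM PGE2 and 1 mM NAD+ (final), 20 nM enzyme, Tris-HCl pH 8 with Tween 20, after 15 min compound preincubation at room temperature. Fluorescence change, last versus first of five reads.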
NPSR antag: antagonists of human neuropeptide S receptor cAMP signaling. AID 1461. Potency, µM (top dose mostly 38.3 µM), usual class: inhibitors. Q6W5P4. CHO-NPSR cells, cAMP TR-FRET, antagonist mode. actives 1% (n = 220,000); note: nearly all actives have a fitted effect of over 50% in size
IMPase cell inh: membrane-permeable compound that blocks inositol monophosphatase; inhibition (IP1 accumulation), % at 46.1 µM; 120,000 tested, under 10 active; CHO-M1 cells, IP1 accumulation, HTRF TR-FRET ratio; active = well fitted curve in the direction sought with a large enough effect in the signal ratio, not every such curve was filed as active; inconclusive = small, poorly fitted or top-dose-only effect, or a change in a side signal; inactive = no such curve, though single readings can be large or run the other way; the % refers to the signal ratio;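 note: cells stimulated with carbachol in lithium chloride buffer; higher means more IMPase inhibition seen as more IP1 and lower FRET ratio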
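CHO-M1, 2000 cells/well, cultured 16–30 h; cpd up to 46 uM; carbachol (50 uM solution, stimulation buffer w/ 50 mM LiCl, pH 7.4), 30 min 37C; IP-One TR-FRET, 10 min RT; Ex 320/Em 665, 620; Hill-fit AC50.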
ALDH1A1 block: blocks purified human ALDH1A1 activity; P00352; Purified ALDH1A1, NADH fluorescence, propionaldehyde substrate; Potency, µM (series often up to 75.3 µM), usual class: inhibitors; actives 7.3% (n = 220,000); AID 1030; active = well fitted inhibition curve with a large enough effect, not every such curve was filed as active; inconclusive = small, poorly fitted or top-dose-only effect, or another doubt; inactive = no such curve, though single readings can be large or run the other way
ALOX12 inhib: blocks human 12-lipoxygenase activity; Potency, µM (doses to about 57.1 µM), actives largely listed as inhibitors; actives 0.12% (n = 150,000); purified 12-hLO, xylenol orange hydroperoxide absorbance; note: nearly all actives have a fitted effect of over 55% in size
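Lipoxygenase turnover measured by absorbance at 573 and 405 nm after Fe-XO development. Human 12hLO 150 nM, arachidonate 40 uM, pH 7.0 Hepes buffer with detergent; 15 min compound preincubation, 30 min reaction.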
IMPase Li inh: IMPase inhibition in cells with lithium potentiation; CHO-M1 cells, IP1 TR-FRET (IP-One), carbachol + lithium; Potency, µM (series often up to 59.4 µM), actives largely listed as inhibitors; actives 0.35% (n = 210,000); AID 1457;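 note: IP1 builds up when IMPase is blocked and the TR-FRET signal falls; nearly all actives have a fitted effect of over 50% in size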
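Concentration–response in CHO-M1 cells, lithium-potentiated; 30 min at 37C. IP1 detected by competitive TR-FRET after 10 min lysis at RT. Hill-fitted AC50.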
A number is an active result; - = inactive; ? = inconclusive; . = no result shown; [ ] = dose if it differs, or a comment. Unless noted, calls come from the whole dose curve; as a rule, active = well fitted curve in the direction sought with a large enough effect; inconclusive = small, poorly fitted or top-dose-only effect, or another doubt; inactive = no such curve, though single readings can be large; an effect the other way counts as inactive or inconclusive.

SMILES	HPGD inh	NPSR antag	IMPase cell inh	ALDH1A1 block	ALOX12 inhib	IMPase Li inh
CC1CCN(C(=S)Nc2ccc(F)cc2)CC1	-	-	.	-	-	-
COC(=O)c1c(NC(=O)COc2ccccc2Cl)sc2c1CCC(C(C)(C)C)C2 (configuration not stated)	.	.	-	.	.	.
COc1ccc(O)c(/C=N/N2CCOCC2)c1	.	-	.	.	.	.
O=c1c2c(n3cnnc3n1-c1ccccc1)-c1ccccc1CC21CCCCC1	-	-	-	20µM	-	-
O=S(=O)(c1cc(C(F)(F)F)ccc1Cl)N1CCCCCC1	-	-	-	?	-	-
Cc1cccc(NC(=O)CSc2nnc3c4ccccc4n(C)c3n2)c1	.	.	-	.	.	.
CC1(C)CC(=O)CC(=O)/C1=N\Nc1c(Cl)cc(Cl)cc1Cl	-	-	-	6.3µM	-	-
Cc1ccccc1C(=O)NCC(=O)NNC(=S)NC(=O)c1ccccc1C	25µM	-	.	-	-	-
COc1ccc([N+](=O)[O-])cc1NC(=O)CN(C)S(=O)(=O)c1ccccc1	.	-	.	-	.	-
O=C(COC(=O)C1CC2C=CC1C2)Nc1ccccc1F (configuration not stated)	.	-	.	12.6µM	.	-
CN(C)C(=O)c1ccc(-c2cncnc2Nc2ccc(F)cc2)cc1	.	.	.	11µM	.	-
CCCC(=O)NCCc1c(I)[nH]c2ccc(OC)cc12	.	.	.	20µM	.	-
CCN(CCCNC(=O)CN1C(=O)COc2ccccc21)c1ccccc1	-	-	-	-	-	-
CCCCn1c(SCC(=O)NCc2ccco2)nc2ccccc2c1=O	-	-	-	-	-	-
Cc1ccc(S(=O)(=O)N2CCN(CC(=O)N/N=C\c3ccc(Cl)c([N+](=O)[O-])c3)CC2)cc1	-	-	?	8.91µM	-	-
c1ccc(CSc2nnnn2-c2cccc3ccccc23)nc1	-	-	-	20µM	-	?
Cn1c(CSc2nnc(SCc3ccccc3)s2)nc2ccccc21	-	-	-	25µM	-	-
O=C(Nc1ccc(-c2cn3ccccc3n2)cc1)c1ccco1	-	-	.	-	-	-
COc1cccc(CN2CCNC(=O)C2CC(=O)NCc2cn3ccccc3n2)c1OC (configuration not stated)	.	-	.	?	.	-
CSC1=NCCN1C(=O)c1ccc2c(c1)OCO2	.	-	-	11µM	-	.
Cc1ccc(NC(=O)c2sc3nc(C)nc(N4CCN(c5ccccn5)CC4)c3c2C)c(C)c1	.	12.6µM	.	-	.	-
COc1ccc(S(=O)(=O)Nc2cc(C(=O)NCCCOC(C)C)ccc2N2CCOCC2)cc1	.	-	.	?	.	-
Cc1ccc(CNC(=O)C2CCN(S(=O)(=O)c3cccs3)CC2)o1	-	-	-	14.1µM	-	-
CCOc1cc(C2NC(=O)NC(O)(C(F)(F)F)C2C(=O)c2ccc(OC)cc2)ccc1O (configuration not stated)	-	-	-	5.6µM	-	-
CCOC(=O)CS(=O)(=O)c1nc(-c2ccc(F)cc2)cc(C(F)(F)F)n1	?	?	-	?	-	-
SMILES	HPGD inh	NPSR antag	IMPase cell inh	ALDH1A1 block	ALOX12 inhib	IMPase Li inh
COc1ccc(OC)c(C2C(C#N)=C(N)Oc3cc(C)n(Cc4ccccn4)c(=O)c32)c1 (configuration not stated)	-	-	-	-	-	-
O=C(COC(=O)c1ccccn1)Nc1ccccc1Cl	-	-	-	22µM	-	-
CCCCNC(=O)Cn1nc([N+](=O)[O-])c([N+](=O)[O-])c1C	-	-	.	-	-	-
CC(C)c1nnc(NC(=O)C2CCCO2)s1 (configuration not stated)	.	-	.	3.8µM	.	-
Cc1occc1C(=O)N/N=C/C=C/c1ccccc1[N+](=O)[O-]	.	-	.	-	.	-
COc1cc(C2NC(=S)NC(C)=C2C(=O)Nc2ccc(C)cc2)ccc1O (configuration not stated)	.	-	.	-	.	-
COc1ccc(C(Nc2cc(C)ccn2)c2ccc3ccc(C)nc3c2O)cc1 (configuration not stated)	.	-	.	.	.	.
Cc1ccc(C)c(SCC(=O)OCC(=O)c2ccco2)c1	18µM	-	-	?	-	-
